Reference: PubChem BioAssay (Tox21)
Values without a mark were called inactive. Records with an inconclusive call do not appear. Activity calls are given as the source filed them. Calls follow the shape of the full dose curve.

biological target: Acetylcholinesterase (Homo sapiens) (UniProt P22303); assay: Acetylcholinesterase (AChE) small molecule antagonists: fluorescence cell-based qHTS assay (AID 1347398); details: SH-SY5Y cells; Potency: AChE activity; outcome: AChE activity; series mostly up to 115 µM; activity change, negative = inhibition: at the top concentration; also: nearly all actives have a fitted effect of over 50% in size
Sequence (P22303 whole entry, looked up): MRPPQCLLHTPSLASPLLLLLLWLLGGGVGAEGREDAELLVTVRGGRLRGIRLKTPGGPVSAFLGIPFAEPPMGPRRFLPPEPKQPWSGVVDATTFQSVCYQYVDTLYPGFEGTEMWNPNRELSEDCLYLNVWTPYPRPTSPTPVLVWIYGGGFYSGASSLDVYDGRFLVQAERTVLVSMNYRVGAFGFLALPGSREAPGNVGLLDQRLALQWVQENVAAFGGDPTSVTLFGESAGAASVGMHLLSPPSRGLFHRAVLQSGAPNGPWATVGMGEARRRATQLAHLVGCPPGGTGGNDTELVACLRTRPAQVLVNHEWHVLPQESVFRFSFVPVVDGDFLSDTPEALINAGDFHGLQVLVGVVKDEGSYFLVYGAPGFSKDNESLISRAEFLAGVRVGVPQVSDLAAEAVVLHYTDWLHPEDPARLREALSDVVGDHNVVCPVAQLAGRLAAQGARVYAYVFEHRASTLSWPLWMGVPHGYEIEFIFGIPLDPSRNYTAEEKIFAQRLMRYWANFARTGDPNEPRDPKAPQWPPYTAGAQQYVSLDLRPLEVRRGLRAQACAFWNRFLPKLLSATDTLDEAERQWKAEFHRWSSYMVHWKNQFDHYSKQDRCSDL
Outline: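 Using neuroblastoma SH-SY5Y cells as the enzyme source, test chemicals are preincubated 30 min at 37 C; AChE-driven acetylthiocholine cleavage is then quantified by thiocholine-dependent Thiolite Green fluorescence after 40 min at room temperature.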
% is scaled to controls: 0 for no effect and ±100 for the full control effect.

SMILES	activity change, negative = inhibition	outcome
Cc1ccc(S(=O)(=O)C(I)I)cc1	-19.2%	–
Cc1cccn2c(=O)c(-c3nnn[nH]3)cnc12	-17.5% [at 23.8 µM]	–
CCCO	6.55%	–
CCOC(=O)COC(=O)c1cc(Oc2ccc(C(F)(F)F)cc2Cl)ccc1[N+](=O)[O-]	3.52%	–
CCC(C)(C)C(=O)O	4.73%	–
COc1ccc(/C=C/S(=O)(=O)NC(=O)c2ccc(C)cc2Cl)cc1	3.57%	–
CC(O)COC(C)(C)C (stereo not given)	-0.802%	–
O=C(O)c1ccccc1-c1ccc(C(F)(F)F)cc1	10.4% [at 53.7 µM]	–
CC(C)(C)C(=O)/C=C/c1ccc(Cl)cc1	0.753%	–
CC(=O)OCCc1ccccc1	3.97%	–
O=C1OC(CN2CCOCC2)CN1/N=C/c1ccc([N+](=O)[O-])o1 (stereo not given)	-2.16% [at 53.7 µM]	–
N#CCCCC(C#N)CCC#N (stereo not given)	-7.44%	–
COC(=O)CC#N	5.09%	–
COC(=O)/C=C\C(=O)O	-0.193%	–
CC(C)c1cccc(C(C)C)c1NC(=O)NS(=O)(=O)c1cc(C(C)(C)O)co1	0.604%	–
FC(F)OC(Cl)C(F)(F)F (stereo not given)	4.57%	–
CN1[C@@H]2CC[C@H]1CC(OC(=O)C(O)c1ccccc1)C2 (stereo not given in full)	10.3% [at 53.7 µM]	–
CCCCC(CC)C(=O)OC(C)C (stereo not given)	7.47%	–
CCc1ccc(C=O)cc1	0.432%	–
CC(=O)SCC(CC(=O)c1ccc(C)cc1)C(=O)O (stereo not given)	10.4% [at 53.7 µM]	–

SMILES	activity change, negative = inhibition	outcome
O=C(O)c1c(O)c(-c2ccccc2)nc2ccccc12	0.181% [at 53.7 µM]	–
CCCCCCCCCCCCCCCCOP(=O)([O-])OCC[N+](C)(C)C	-8.98% [at 53.7 µM]	–
O=C(O)/C=C(\CC(=O)O)C(=O)O	10.2% [at 53.7 µM]	–
C=COCCOCCOCCOC=C	4.8%	–
C1=COCCC1	4.67%	–
CC/C=C\CCOC(=O)c1ccccc1	0.0247%	–
OCCN1CN(CCO)CN(CCO)C1	5.45%	–
Oc1cccc2c(O)cccc12	-9.52%	–
C=C(C)C(=O)OCCCCCCCCCCOC(=O)C(=C)C	-0.874%	–
O=C(CO)[C@@H](O)[C@H](O)[C@@H](O)CO	4.92% [at 53.7 µM]	–
CC(C)(C)C1(CCc2ccc(Cl)cc2)CO1 (stereo not given)	4.44%	–
CCCC(=O)O[C@]1(C(=O)CCl)[C@@H](C)C[C@H]2[C@@H]3CCC4=CC(=O)C=C[C@]4(C)[C@@]3(F)C(=O)C[C@@]21C	1.58% [at 53.7 µM]	–
CNCCCC1c2ccccc2C=Cc2ccccc21	–	inactive
CCN(CC)C(=O)/C(C#N)=C/c1cc(O)c(O)c([N+](=O)[O-])c1	-2.7% [at 53.7 µM]	–
Cc1cc(S(=O)(=O)O)ccc1N=Nc1c(O)ccc2ccccc12	-18.6%	–
CCC(=O)O[C@]1(C(=O)COC)[C@@H](C)C[C@H]2[C@@H]3CCC4=CC(=O)C=C[C@]4(C)C3(F)[C@@H](O)C[C@@]21C (stereo not given in full)	-2.74% [at 53.7 µM]	–
C[C@H]1O[C@@H](O[C@H]2CC[C@@]3(C)[C@H](CC[C@@H]4[C@@H]3C[C@@H](O)[C@]3(C)[C@@H](C5=CC(=O)OC5)CC[C@]43O)C2)C[C@H](O)[C@@H]1O[C@H]1C[C@H](O)[C@H](O[C@H]2C[C@H](O)[C@H](O[C@@H]3O[C@H](CO)[C@@H](O)[C@H](O)[C@H]3O)[C@@H](C)O2)[C@@H](C)O1	1.3% [at 53.7 µM]	–
COC(=O)c1ccc(NC(C)=O)cc1OC	0.0149% [at 53.7 µM]	–
NS(=O)(=O)c1cc(C(=O)NN2C[C@H]3[C@H]4CCC(C4)[C@H]3C2)ccc1Cl	-1.05% [at 53.7 µM]	–
CC(=O)NC1(c2cccc(F)c2)CCN(CC[C@@]2(c3ccc(Cl)c(Cl)c3)CN(c3ccccc3)C(=O)CO2)CC1	-15.8%	–

biological target: Acetylcholinesterase (Homo sapiens) (UniProt P22303); assay: Acetylcholinesterase (AChE) small molecule antagonists: enzyme-based qHTS assay with human liver microsomes (AID 1347399); details: Potency: qHTS inhibition; outcome: qHTS inhibition; series mostly up to 115 µM; activity change, negative = inhibition: at the top concentration; also: nearly all actives have a fitted effect of over 60% in size
Outline: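 Recombinant human AChE (50 mU/mL in the enzyme mix) and human liver microsomes (0.25 mg/mL final) were preincubated with compound and NADPH (0.25 mg/mL final) for 30 min at 37 C. Acetylthiocholine/DTNB was then added; thiocholine was read colorimetrically after 10 min at room temperature.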

SMILES	activity change, negative = inhibition	outcome
Cc1ccc(S(=O)(=O)C(I)I)cc1	-3.43%	–
Cc1cccn2c(=O)c(-c3nnn[nH]3)cnc12	-5.01% [at 23.6 µM]	–
CCCO	-0.615%	–
CCOC(=O)COC(=O)c1cc(Oc2ccc(C(F)(F)F)cc2Cl)ccc1[N+](=O)[O-]	-1.68%	–
CCC(C)(C)C(=O)O	-1.36%	–
COc1ccc(/C=C/S(=O)(=O)NC(=O)c2ccc(C)cc2Cl)cc1	0.373%	–
CC(O)COC(C)(C)C (stereo not given)	-1.34%	–
O=C(O)c1ccccc1-c1ccc(C(F)(F)F)cc1	0.879% [at 53 µM]	–
CC(C)(C)C(=O)/C=C/c1ccc(Cl)cc1	-1.94%	–
CC(=O)OCCc1ccccc1	0.294%	–
O=C1OC(CN2CCOCC2)CN1/N=C/c1ccc([N+](=O)[O-])o1 (stereo not given)	0.504% [at 53 µM]	–
N#CCCCC(C#N)CCC#N (stereo not given)	0.291%	–
COC(=O)CC#N	0.836%	–
COC(=O)/C=C\C(=O)O	0.153%	–
CC(C)c1cccc(C(C)C)c1NC(=O)NS(=O)(=O)c1cc(C(C)(C)O)co1	0.146%	–
FC(F)OC(Cl)C(F)(F)F (stereo not given)	1.16%	–
CN1[C@@H]2CC[C@H]1CC(OC(=O)C(O)c1ccccc1)C2 (stereo not given in full)	-0.885% [at 53 µM]	–
CCCCC(CC)C(=O)OC(C)C (stereo not given)	0.764%	–
CCc1ccc(C=O)cc1	-0.153%	–
CC(=O)SCC(CC(=O)c1ccc(C)cc1)C(=O)O (stereo not given)	5.71% [at 53 µM]	–

SMILES	activity change, negative = inhibition	outcome
O=C(O)c1c(O)c(-c2ccccc2)nc2ccccc12	0.443% [at 53 µM]	–
CCCCCCCCCCCCCCCCOP(=O)([O-])OCC[N+](C)(C)C	2.27% [at 53 µM]	–
O=C(O)/C=C(\CC(=O)O)C(=O)O	0.294% [at 53 µM]	–
C=COCCOCCOCCOC=C	0.226%	–
C1=COCCC1	1.11%	–
CC/C=C\CCOC(=O)c1ccccc1	-1.22%	–
OCCN1CN(CCO)CN(CCO)C1	0.324%	–
Oc1cccc2c(O)cccc12	-5.34%	–
C=C(C)C(=O)OCCCCCCCCCCOC(=O)C(=C)C	-1.37%	–
O=C(CO)[C@@H](O)[C@H](O)[C@@H](O)CO	-0.168% [at 53 µM]	–
CC(C)(C)C1(CCc2ccc(Cl)cc2)CO1 (stereo not given)	0.0066%	–
CCCC(=O)O[C@]1(C(=O)CCl)[C@@H](C)C[C@H]2[C@@H]3CCC4=CC(=O)C=C[C@]4(C)[C@@]3(F)C(=O)C[C@@]21C	0.504% [at 53 µM]	–
CNCCCC1c2ccccc2C=Cc2ccccc21	–	inactive
CCN(CC)C(=O)/C(C#N)=C/c1cc(O)c(O)c([N+](=O)[O-])c1	13.5% [at 53 µM]	–
Cc1cc(S(=O)(=O)O)ccc1N=Nc1c(O)ccc2ccccc12	-21.7%	–
CCC(=O)O[C@]1(C(=O)COC)[C@@H](C)C[C@H]2[C@@H]3CCC4=CC(=O)C=C[C@]4(C)C3(F)[C@@H](O)C[C@@]21C (stereo not given in full)	-2.86% [at 53 µM]	–
C[C@H]1O[C@@H](O[C@H]2CC[C@@]3(C)[C@H](CC[C@@H]4[C@@H]3C[C@@H](O)[C@]3(C)[C@@H](C5=CC(=O)OC5)CC[C@]43O)C2)C[C@H](O)[C@@H]1O[C@H]1C[C@H](O)[C@H](O[C@H]2C[C@H](O)[C@H](O[C@@H]3O[C@H](CO)[C@@H](O)[C@H](O)[C@H]3O)[C@@H](C)O2)[C@@H](C)O1	1.76% [at 53 µM]	–
COC(=O)c1ccc(NC(C)=O)cc1OC	1.91% [at 53 µM]	–
NS(=O)(=O)c1cc(C(=O)NN2C[C@H]3[C@H]4CCC(C4)[C@H]3C2)ccc1Cl	-3.26% [at 53 µM]	–
CC(=O)NC1(c2cccc(F)c2)CCN(CC[C@@]2(c3ccc(Cl)c(Cl)c3)CN(c3ccccc3)C(=O)CO2)CC1	1.46%	–
